Laboratory results: ChEMBL document CHEMBL4513216, “Probing the Open Global Health Chemical Diversity Library for Multistage-Active Starting Points for Next-Generation Antimalarials” (ACS Infect Dis, 2020)
The campaign covered roughly 69,000 compounds. About 8,600 (12%) showed an effect of 50% or more. This excerpt belongs to a sample that is enriched for strong results.

What follows are compounds tested on Plasmodium berghei (assay: Screen against P. berghei liver stage (PbLuc), transformed with Luciferase, at 10uM). Conditions: tested at 10 uM.
Type: functional, HepG2
With `CCN(CC(C)C#N)C(=O)CNc1cc(Cl)ccc1C(N)=O` (stereo unspecified) the INHIBITION was 17.5%. With `CC1CCCCN1c1nc2c(c(=O)[nH]1)CCN(Cc1ccccn1)C2` (stereo unspecified) the INHIBITION was 36.7%. Work on `COCCNC(=O)[C@@H]1C[C@H]2[C@H](CCN2c2cc(OC)ncn2)O1` yielded an INHIBITION of 7.53%. `O=C1CC(c2ccncc2)c2c(sc3c2CCCC3)N1` (stereo unspecified) gave an INHIBITION of 20.4%. `Cc1ccc(NC(=O)c2ccc(=O)n(CC(=O)NC3CCCC3)n2)cc1` showed an INHIBITION of 16.2%. `CCN(Cc1cn(CC2CCNCC2)nn1)CC1CCCO1` (stereo unspecified) was tested, and the INHIBITION was -16.3%. Compound `CCc1n[nH]c(C2CN(C(=O)CCc3cscn3)CCO2)n1` (stereo unspecified) has an INHIBITION of 7.42%. In the case of `N#Cc1cccc(NS(=O)(=O)c2ccc(C(=O)O)cc2F)c1`, the INHIBITION is reported as 45.7%. `CC(C)N(C(=O)c1ccccc1-c1nc2c([nH]1)CCNC2)C(C)C` showed an INHIBITION of 54.5%. For `COc1ccc(CN2CCSCC2)c(OC)c1`, the INHIBITION was 33.1%. `CC1CCCN(Cc2cccc(C(=O)Nc3nccs3)c2)C1` (stereo unspecified) showed an INHIBITION of -37.8%. For `COCCN(Cc1cnn(C)c1)c1nc(C)nc2sccc12`, the INHIBITION was -39.2%. Work on `CN(C)C1(CNC(=O)CC=Cc2ccc(F)cc2)CCOCC1` yielded an INHIBITION of -18%. For `O[C@@H]1CN(Cc2cccc(F)c2)CC[C@H]1NCc1ccccn1`, the INHIBITION was 43.05%. `Cc1nnsc1CN(C)C(=O)CN1CC2(CCNCC2)OC1=O` was tested, and the INHIBITION was 51.8%. For `CCC(c1ccc(F)cc1F)N1CCN(CCO)CC1` (stereo unspecified), the INHIBITION was 48.1%. Work on `COc1ccc(Cc2noc(-c3ccc(NC(C)CO)nc3)n2)cc1` (stereo unspecified) yielded an INHIBITION of 52.2%. `O=C(Cc1cccnc1)N1CCC2(CCN(CC3CCCCC3)C2)CC1` was tested, and the INHIBITION was 26.4%. In the case of `COc1ccc(CN2CCCN(C(=O)C(C)n3ccnc3)CC2)cc1` (stereo unspecified), the INHIBITION is reported as 18.55%. Work on `N#Cc1ccc(NC2CCN(Cc3ccccn3)CC2)c(F)c1` yielded an INHIBITION of -5.78%. `Clc1cccc(-n2cnnn2)c1N1CCCC1` showed an INHIBITION of 11%. In the case of `NCC1CCCCN1C(=O)Cc1cccc(Br)c1` (stereo unspecified), the INHIBITION is reported as -0.159%. `Cc1cc(C(=O)N2Cc3ccccc3OC3(CCOCC3)C2)nc(N)n1` gave an INHIBITION of 52.9%. In the case of `CCCN(C(=O)CN1CCn2c(nnc2C2CC2)C1)C1=CCCCC1`, the INHIBITION is reported as 18.7%. For `Cc1ccccc1OCCCNC(=O)C1(C)CC(=O)N2C=CC=CC2=N1` (stereo unspecified), the INHIBITION was 9.63%. `CCS(=O)(=O)N1CCC2(CC1)CC(Oc1ccccn1)CO2` (stereo unspecified) showed an INHIBITION of 0.547%. `Cc1nn(C)c(N2CCOCC2)c1CNCc1ccoc1C` showed an INHIBITION of -29.8%. `CC(C)c1nc2cc(NC(=O)c3n[nH]c4c3CCC4)ccc2n1C` gave an INHIBITION of 62.2%. Work on `CCN(CC1CCCO1)S(=O)(=O)c1cc(NC(C)=O)ccc1C` (stereo unspecified) yielded an INHIBITION of 47.7%. In the case of `Clc1ccc(C2(NCc3noc(C4CC4)n3)CCC2)cc1`, the INHIBITION is reported as 8.18%. `COC(=O)Cn1c(C)cc(=O)n2nc(-c3cccs3)nc12` showed an INHIBITION of 29.2%.
